# In all, about 1,200 compounds went through this assay and about 600 (50%) were called active. The set was probably picked from earlier hits. Some of the results follow. Potency and affinity values are given separately. A number with no mark means an inactive call. Cut-off read from the data, not from the text of the source: active = inhibition above about 42%; inactive = the rest.
# Target: SUMO-conjugating enzyme UBC9 (Homo sapiens) (UniProt P63279)
# Assay: SUMOylation inhibitor hit validation, confirmation, SUMOylation inhibitor project, biochemical, AlphaScreen (AID 2018)
# Conditions: AlphaScreen in vitro SUMOylation assay; at 35 µM; hits give high values
# Chain of SUMO-conjugating enzyme UBC9 (Homo sapiens) (P63279 whole entry, looked up): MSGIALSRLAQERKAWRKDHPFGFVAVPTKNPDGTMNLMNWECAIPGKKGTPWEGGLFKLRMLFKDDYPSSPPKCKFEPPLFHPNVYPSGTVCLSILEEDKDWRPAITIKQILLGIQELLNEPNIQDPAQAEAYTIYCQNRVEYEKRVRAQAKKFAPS
row,SMILES,inhibition
1,CCN(CC)c1cc(Cl)c2nonc2c1N,16.4%
2,CCN(CC)C(=O)c1sc2nc(-c3ccncc3)[nH]c(=O)c2c1C,0.7%
3,Cc1ccc(C)c(S(=O)(=O)C(C#N)c2nc3ccccc3nc2N2CC(C)OC(C)C2)c1 (configuration not stated),4.8%
4,Cc1cc2c(NC(=O)Nc3ccc(C(C)(C)C)cc3)cccc2nn1,15.3%
5,COc1ccc(/C=N/N=C2/CC(C)(C)Cc3n[nH]c(=O)cc32)cc1,26.2%
6,O=C(NCCc1ccccc1)c1ccc2nc(-c3ccco3)c(-c3ccco3)nc2c1,70.9% (active)
7,Cc1ccc(C(=O)c2c3ccc(N)cc3nn2CCC(N)=O)cc1,38.2%
8,CC1OC(Nc2cccc3ccccc23)C(O)C(O)C1O (configuration not stated),38.7%
9,COc1ccc(-n2c(N)c(C(=O)NCC3CCCO3)c3nc4ccccc4nc32)c(OC)c1 (configuration not stated),-13.9%
10,Cc1ccc(Sc2cc(NCCCO)c([N+](=O)[O-])c3nonc23)cc1,35.8%
11,COCCCNC(=O)c1c(N)n(-c2ccccc2)c2nc3ccccc3nc12,-25.1%
12,COc1ccc(C(=O)CSc2nnc(-c3ccco3)c(-c3ccco3)n2)cc1,43% (active)
13,Cn1c(=O)n(C)c2cc(S(=O)(=O)NCCO)ccc21,13.1%
14,O=C1C=C(N(CCO)Cc2ccccc2)c2ccccc2C1=O,101% (active)
15,O=C(NCCNc1ccc2ccccc2c1)c1cccn2c(=O)c3sccc3nc12,23.7%
16,COc1cccc(Cn2cccc(NC(=O)Nc3ccccc3C)c2=O)c1,31.1%
17,CC(=O)Nc1cccc(NC(=S)Nc2cccc3ccccc23)c1,28.9%
18,O=C(O)c1ccc(C(=O)Nc2cccc3ccccc23)c(C(=O)O)c1,12.5%
19,Cc1ccc(-n2nc(C)c3c2OC(N)=C(C#N)C3c2ccc(C)o2)cc1 (configuration not stated),81.4% (active)
20,COCCn1c(N)c(C(=O)NCC2CCCO2)c2nc3ccccc3nc21 (configuration not stated),42.3% (active)
21,CC(=O)Nc1ccc2nc3ccccc3nc2c1,15.1%
22,O=[N+]([O-])c1c(NCCCO)cc(Sc2nc3ccccc3s2)c2nonc12,37.6%
23,COC12NC(=O)N(C)C1(OC)C(=O)N(C)C(=O)N2C (configuration not stated),-6.8%
24,C=CCNC(=O)c1c(N)n(-c2cccc(S(N)(=O)=O)c2)c2nc3ccccc3nc12,2%
25,O=C(O)CCC(=O)Nc1ccccc1C(=O)Nc1ccccc1,-5.9%

row,SMILES,inhibition
1,CN(c1ccccc1)c1cc(=O)[nH]c(=O)[nH]1,11.4%
2,CCOc1ccc(C=Nc2cccc3ncccc23)cc1,23.5%
3,S=C(Nc1ccc2nc(-c3ccccn3)c(-c3ccccn3)nc2c1)N1CCOCC1,3.8%
4,COc1ccc(C2C3=C(CCCC3=O)Nc3c(-c4ccccc4)c(C)nn32)cc1 (configuration not stated),4.2%
5,Cc1cccc(NC(=S)Nc2cccc3ccccc23)c1,19%
6,CC1CCCN(C2=C(NS(=O)(=O)c3ccc(Br)cc3)C(=O)c3ccccc3C2=O)C1 (configuration not stated),55.3% (active)
7,CC(C)(C)c1cc(=O)n(-c2ccccc2)[nH]1,22.8%
8,CC(=O)Oc1c(/C=C(\C#N)C(N)=O)[nH]c2ccccc12,21.9%
9,CC1=NN(c2ccc(C)cc2C)C(=O)C1C(c1cccc(O)c1)C1C(=O)N(c2ccc(C)cc2C)N=C1C (configuration not stated),81.1% (active)
10,Nc1c(C(=O)NCc2ccco2)c2nc3ccccc3nc2n1CCc1ccccc1F,2.7%
11,COCCN(CCOC)c1nc(N)c2c(N)nc3c(c2c1C#N)CC(=O)N3Cc1ccc(Cl)cc1,11.2%
12,CC(C)N1C(=O)CC(Nc2cccc3cccc(N)c23)C1=O (configuration not stated),0.8%
13,CC(C)CC(=O)Nc1ccc2oc(-c3cccnc3)nc2c1,16.9%
14,COCCNC(=O)Nc1ccc2nc(-c3ccco3)c(-c3ccco3)nc2c1,102% (active)
15,Cc1ccc2cc(C(c3nnnn3C(C)(C)C)N3CCCCCC3)c(=O)[nH]c2c1 (configuration not stated),0.1%
16,N#CC1=C(N)N2C(=C(C#N)C1c1ccc(Br)cc1)Nc1ccccc12 (configuration not stated),20.4%
17,CCC(NC(=O)Cc1c(C)c2c(cc(C)c3c(C)c(C)oc32)oc1=O)C(=O)O (configuration not stated),26.9%
18,CCc1nc2sc(C(C)=O)c(N)c2c2c1CCCC2,-13%
19,COc1c(C)oc2cc(O)ccc2c1=O,3.3%
20,O=C(NC1(O)C(=O)c2ccccc2C1=O)c1ccc(C(F)(F)F)cc1,101% (active)
21,C/C(CCc1ccco1)=N\NC(=O)CNc1cccc2ccccc12,6.1%
22,COc1cc(=O)n(C)c2c(OCC3OC(C)(C)OC3(C)C)cccc12 (configuration not stated),11.2%
23,Cc1cc(NC(=O)CSc2nnc(Nc3ccccc3C)s2)no1,25.7%
24,O=C(Cc1ccccc1)Nc1nnc(-c2ccco2)s1,11.3%
25,C(=N\C(/N=C/c1ccco1)c1ccco1)/c1ccco1,30%

row,SMILES,inhibition
1,COc1ccccc1C1Nc2cccc3cccc(c23)N1,77.6% (active)
2,CC1CCN(CCCn2c(=S)[nH]c3ccc(N4CCOCC4)cc3c2=O)CC1,-13.8%
3,COc1ccc2c(c1)Cc1sc(NC(=O)c3cccs3)nc1-2,51.9% (active)
4,O=C(Nc1ccc2nsnc2c1)N1CCCCC1,2.3%
5,COCCn1c(N)c(C#N)c2nc3ccccc3nc21,29.5%
6,CCOC(=O)c1c(NC(=O)c2ccco2)n(C2CCCCC2)c2nc3ccccc3nc12,63.5% (active)
7,COc1cc2c(C#N)c(N3CCCCC3)nc(N)c2c(N)n1,47.6% (active)
8,CCn1c(NC(=O)c2ccccc2)nc2ccccc21,73% (active)
9,O=[N+]([O-])c1ccc(O)c(C=Nc2cccc3ncccc23)c1,19.8%
10,COc1ccc(-c2nc3ccncc3[nH]2)cc1OC,11.1%
11,Oc1cccc(C=NCc2ccccc2)c1O,51.5% (active)
12,O=C(Nc1cccc2ccccc12)N1CCc2ccccc2C1,13.1%
13,CCCNC(=O)c1ccc2c(=O)c(O)c(-c3ccsc3)[nH]c2c1,16.3%
14,COc1cc(/C=N/NC(=O)c2cc(-c3ccco3)nc3ccccc23)cc(OC)c1O,55.1% (active)
15,Cn1nccc1NC(=O)Nc1cccc(Cl)c1,10.6%
16,COc1ccccc1NC(=O)CSc1ccc2nnc(-c3ccccn3)n2n1,14.2%
17,CCOC(=O)c1c(NC(=O)C2C3C=CC(CC3)C2C(=O)O)sc(C)c1CC (configuration not stated),20%
18,Nc1ccc2oc(-c3cccs3)nc2c1,-13.9%
19,NC(N)=N/N=C/c1cc([N+](=O)[O-])ccc1O,-9.1%
20,Cn1c(-c2ccc(C=O)s2)nc2ccccc21,14.4%
21,Cc1ccc(Cn2cccc(NS(C)(=O)=O)c2=O)cc1,26.5%
22,O=C(O)CSc1cc(C(=O)c2cc(F)ccc2O)cn2c(=O)c3c(-c4ccccc4)csc3nc12,95.3% (active)
23,N#Cc1c2ccc(OCC(N)=O)cc2n2ccccc12,56.5% (active)
24,CN(C)c1cccc2c(C=C(C#N)C#N)ccc(N(C)C)c12,19.4%
25,NNc1nc2c(Cl)ccc(Cl)c2s1,8%

row,SMILES,inhibition
1,COCCCNC(=O)c1cccn2c(=O)c3cc4ccccc4cc3nc12,16.5%
2,O=C(Nc1ccccc1-c1nc2ccccc2s1)c1cccnc1Cl,18.7%
3,COc1ccc(NC(=S)Nc2ccc3nccnc3c2)cc1,8.4%
4,O=C(NN1C(=O)CSC1=S)C(=O)NN1C(=O)CSC1=S,102% (active)
5,C[n+]1cccc2cccc([O-])c21,101% (active)
6,COc1cccc(C(c2c(C)[nH]n(-c3ccccc3)c2=O)c2c(C)[nH]n(-c3ccccc3)c2=O)c1OC,89.3% (active)
7,O=C(/C=C\c1ccco1)c1ccc(NC(=O)c2ccco2)cc1,56.4% (active)
8,O=[N+]([O-])c1ccc(Cl)c(C2Nc3cccc4cccc(c34)N2)c1,30.6%
9,Cc1ccc(C)c(-c2nc3ccc(N)cc3[nH]2)c1,8.5%
10,Cc1ccc(S(=O)(=O)c2c(N)n(/N=C/c3ccco3)c3nc4ccccc4nc23)cc1C,26.1%
11,CN(C)CCCn1c(N)c(C#N)c2nc3ccccc3nc21,38.6%
12,O=C(NC(=S)Nc1cccc2c(O)cccc12)c1ccco1,41.6%
13,O=c1c(=Nc2ccccc2O)c(=O)c2ccccc12,9.9%
14,S=C(Nc1ccc2nsnc2c1)N1CCCCC1,18.3%
15,CN(C)/C=N/c1nc2nccc(-c3cccc(Cl)c3)n2n1,-11.7%
16,Cc1ccc(S(=O)(=O)c2cc3c(=O)n4ccccc4nc3n(Cc3ccco3)c2=N)cc1C,45.2% (active)
17,CC(C)Cn1c(N)c(C(=O)NCc2cccs2)c2nc3ccccc3nc21,-100%
18,O=C(O)c1cccc([N+](=O)[O-])c1C(=O)Nc1cccc2ccccc12,-1.9%
19,CNS(=O)(=O)c1ccc2nc(NC(=O)/C=C/c3ccco3)sc2c1,16.2%
20,COc1ccc(-c2cc(-c3ccccc3)n3ncnc3n2)cc1,5.5%
21,O=C(c1cccn2c(=O)c3cc4ccccc4cc3nc12)N1CCN(c2ccccc2)CC1,27.6%
22,Oc1ccc2ccccc2c1C=NCc1cn2ccsc2n1,42.5% (active)
